Source: PubChem BioAssay
Most compounds without a hit are left out; they make up all but 6.5% or so of the library.
MARV entry inh – Marburg virus entry inhibition; Potency, µM (highest dose often 37.8 µM), usual class: inhibitors; AID 540276; actives 1.8% (n = 300,000); Marburg virus pseudotyped entry inhibition, cell reporter; calls by dose curve; tested in HEK293 cells
HCMV antiviral – inhibitors of human cytomegalovirus; HFF cells, HCMV-luciferase reporter, 72 h; hits give low values; activity change, negative = inhibition, % at 57.5 µM; actives 4.5% (n = 410,000); AID 1259415; in the data active = activity change below about -60%; inconclusive = no clear call, values can overlap the other calls; inactive = above about -39%
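Luciferase read-out from HCMV-luciferase-infected HFFs (MOI 1 PFU/cell) 72 h post infection at 37C; compounds added after 16 h cell attachment; activity normalized between buffer-only basal and Salinomycin (10uM) inhibitor controls.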
VACV mCherry inh – vaccinia inhibition (mCherry reporter); Vaccinia virus mCherry reporter infection, fluorescence; Potency, µM (doses to about 36.5 µM), most hits filed as inhibitors; actives 0.63% (n = 310,000); calls by dose curve; tested in A549 cells; also: nearly all actives have a fitted effect of over 35% in size
FMDV antiviral – blocks foot and mouth disease virus. Potency, µM (top dose mostly 57.9 µM), actives largely listed as inhibitors. actives 1.2% (n = 410,000). AID 1159524. FMDV antiviral cell-based qHTS; calls by dose curve; tested in HEK293T cells; also: read-out not given here; nearly all actives have a fitted effect of over 45% in size
Lassa entry inh – blocks Lassa virus binding to or entry into cells. AID 540256. Potency, µM (doses to about 37.9 µM), actives largely listed as inhibitors. Lassa virus pseudotype entry inhibition, cell reporter. actives 1.2% (n = 300,000); calls by dose curve; tested in HEK293 cells; also: nearly all actives have a fitted effect of over 50% in size
Vaccinia Venus – vaccinia inhibition (Venus reporter). Potency, µM (series often up to 36.5 µM), hits mostly inhibitors. Vaccinia virus Venus reporter expression, fluorescence. actives 0.46% (n = 330,000). AID 720580; calls by dose curve; tested in A549 cells; also: nearly all actives have a fitted effect of over 30% in size
Of the large screens only hits and unclear results are named; the others gave an inactive call; ! = not active in a repeat.

COc1ccc(C=CC(=O)c2cc(O)ccc2O)cc1	HCMV antiviral inconclusive, VACV mCherry inh 7.9µM, Lassa entry inh inconclusive
COc1ccc(C=CC(=O)C=CC=Cc2ccccc2)cc1	MARV entry inh inconclusive, Lassa entry inh inconclusive
COc1cccc(/C=C/C(=O)c2ccc(NS(=O)(=O)c3ccc(C)cc3)cc2)c1	MARV entry inh inconclusive, HCMV antiviral -69.9, VACV mCherry inh inconclusive, Lassa entry inh inconclusive, Vaccinia Venus inconclusive
COc1cc2c(c(OC)c1OC)-c1ccc(OC)c(=O)cc1C(NC(C)=O)CC2 (stereo unspecified)	HCMV antiviral -87, Vaccinia Venus inconclusive (no result: MARV entry inh, Lassa entry inh)
COc1ccc(CN2CCc3ccc(NC(=O)CCc4ccccc4OC)cc3C2)c(O)c1	MARV entry inh inconclusive, HCMV antiviral -72, VACV mCherry inh inconclusive, FMDV antiviral inconclusive, Lassa entry inh inconclusive
O=C(c1nnsc1S(=O)(=O)c1ccc(Cl)cc1)N1CCOCC1	MARV entry inh inconclusive, VACV mCherry inh inconclusive, FMDV antiviral 16µM, Lassa entry inh inconclusive, Vaccinia Venus inconclusive
Cc1ccc(C(=O)COC(=O)CCC(=O)Nc2ccc(Oc3ccccc3)cc2)cc1	none
Cc1ccc(C)c(Nc2ncnc3onc(C)c23)c1	Lassa entry inh inconclusive (no result: MARV entry inh)
CCC(N)(C(=O)O)c1ccc(C(=O)O)cc1 (stereo unspecified)	none (no result: MARV entry inh, HCMV antiviral, Lassa entry inh)
CC(C)Cc1nc2cc(NS(=O)(=O)N(C)C)cc(C(=O)N3CCOCC3)c2n1C	none (no result: MARV entry inh, HCMV antiviral, Lassa entry inh)
Cc1ccsc1/C=N/Nc1cccc(C(=O)O)c1	MARV entry inh inconclusive, FMDV antiviral 4.5µM, Lassa entry inh inconclusive
CC(C)CNc1ncnc2c1ncn2[C@H]1CN(Cc2ccncc2)C[C@@H](CO)O1	none (no result: MARV entry inh, Lassa entry inh)
COc1ccccc1C=CC(=O)C=Cc1ccccc1OC	MARV entry inh inconclusive, HCMV antiviral -100, VACV mCherry inh inconclusive, FMDV antiviral inconclusive, Lassa entry inh 4.5µM, Vaccinia Venus inconclusive
COc1cccc(C(=O)/C=C/Nc2ccc(S(=O)(=O)Nc3cccc(C(C)=O)c3)cc2)c1	MARV entry inh inconclusive, Lassa entry inh inconclusive, Vaccinia Venus inconclusive (no result: VACV mCherry inh)
O=C(Cn1cnc2c(nnn2Cc2ccc(Cl)cc2)c1=O)c1ccccc1	HCMV antiviral -70.7 (no result: MARV entry inh, Lassa entry inh)
Cc1cccc(Cn2c(=O)n(CCc3ccccc3)c(=O)c3c(C)c(C)sc32)c1	none
CCCCCn1c(CCCNC(=O)c2ccccc2)nc2ccccc21	MARV entry inh inconclusive, FMDV antiviral inconclusive
Cc1cccc(C(=O)N=c2c(C#N)cc3c(=O)n4cccc(C)c4nc3n2Cc2ccco2)c1	MARV entry inh 14µM!
Cc1ccc(NCc2cccn2-c2nnc(N3CCC(C(=O)NCCc4ccc(Cl)cc4)CC3)s2)cc1	HCMV antiviral inconclusive, VACV mCherry inh inconclusive, Vaccinia Venus inconclusive (no result: Lassa entry inh)
COc1ccc(-c2nc(SC)n(C)c(=O)c2C#N)cc1OC	HCMV antiviral -61.5 (no result: VACV mCherry inh)
C/C(=N\NC(=S)Nc1c(C)cccc1C)c1cc2ccccc2o1	MARV entry inh inconclusive, VACV mCherry inh 7.1µM, Lassa entry inh inconclusive, Vaccinia Venus inconclusive
COCc1c(C(=O)N2CCN(C3CCCC3)CC2)cnn1-c1ncc2c(n1)-c1ccccc1CCC2	none (no result: MARV entry inh, HCMV antiviral, Lassa entry inh)
O=C(Nc1ccc2c(c1)CCCN2C(=O)c1cccs1)c1ccccc1	MARV entry inh inconclusive, Lassa entry inh inconclusive
O=C(Cc1sc(-c2ccccc2Cl)nc1-c1ccccc1)Nc1ccccc1	MARV entry inh inconclusive, HCMV antiviral -89.7, FMDV antiviral inconclusive, Lassa entry inh inconclusive (no result: VACV mCherry inh)
CN(C)c1ccc(/C=C/C(=O)c2cccnc2)cc1	MARV entry inh inconclusive
COc1ccc(OC)c(NC(=O)Cc2nn(C)c(=O)c3ccccc23)c1	MARV entry inh inconclusive, HCMV antiviral inconclusive, FMDV antiviral inconclusive
O=C(CC(NC(=O)C(F)(F)F)c1ccccc1)Nc1nnc(CCc2ccccc2)s1 (stereo unspecified)	MARV entry inh inconclusive, HCMV antiviral -65
C/C(=N\NC(=S)Nc1ccccc1C)c1cc2ccccc2o1	MARV entry inh inconclusive, HCMV antiviral inconclusive, VACV mCherry inh inconclusive, Lassa entry inh inconclusive
COc1ccc(/C=C/C(=O)c2c(O)n(CCC3=CCCCC3)c(=O)[nH]c2=O)cc1	MARV entry inh inconclusive, FMDV antiviral 35µM, Lassa entry inh inconclusive
CC1(C)CC(=O)C=C(c2ccc(-c3ccccc3)cc2)C1	none (no result: MARV entry inh, Lassa entry inh)
CCCc1nc2ccccc2c(=O)n1/N=C/c1ccccc1O	MARV entry inh inconclusive, HCMV antiviral inconclusive, VACV mCherry inh 10µM, Lassa entry inh inconclusive, Vaccinia Venus inconclusive
N#C/C(=C\c1cccc([N+](=O)[O-])c1)c1nnc2n1CCCCC2	MARV entry inh inconclusive, HCMV antiviral -69
Cc1ccccc1NC(=O)N1CCCN(c2ccc(C#N)cn2)CC1	none
CCOc1ccc(C(=O)Nc2ccc3c(c2)CCCN3S(=O)(=O)c2ccc(C)cc2)cc1	HCMV antiviral inconclusive, Lassa entry inh inconclusive, Vaccinia Venus inconclusive (no result: MARV entry inh)
